What was measured:
Experiment in all cases: DAPPL (digital affinity profiling via proximity ligation, sequencing); 10 mM Tris-HCl pH 7.5, 50 mM NaCl, 1 mM DTT, 4% glycerol, room temperature, 30 min; GST-TFs on glutathione beads, 16-mer random dsDNA library, 0.1% formaldehyde crosslink after washing; high values mean tight binding
FLI1 = target: T1, FLI1 (Homo sapiens, UniProt Q01543 1-452); conditions: protein: recombinant; tags: N-terminal GST; dsDNA, one strand shown
T1 sequence: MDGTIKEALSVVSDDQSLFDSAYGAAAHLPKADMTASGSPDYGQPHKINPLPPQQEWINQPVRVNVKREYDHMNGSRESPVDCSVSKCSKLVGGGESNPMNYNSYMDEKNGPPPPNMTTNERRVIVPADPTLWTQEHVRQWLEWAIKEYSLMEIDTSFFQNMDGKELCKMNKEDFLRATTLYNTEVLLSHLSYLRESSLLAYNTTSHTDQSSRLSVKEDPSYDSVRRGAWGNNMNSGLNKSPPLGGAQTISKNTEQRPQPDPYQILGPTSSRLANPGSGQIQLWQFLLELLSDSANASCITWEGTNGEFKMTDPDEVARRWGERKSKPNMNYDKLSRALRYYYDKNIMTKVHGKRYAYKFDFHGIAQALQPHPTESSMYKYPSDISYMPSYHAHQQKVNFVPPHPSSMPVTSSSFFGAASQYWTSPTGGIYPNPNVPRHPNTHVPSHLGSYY
In short: (§1)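 Human transcription factors were made in yeast as GST fusions, captured on glutathione beads and barcoded with DNA. With a tag-only sample included, the pool was incubated with 200 nmole of a random double-stranded 16-mer DNA library in Tris/NaCl/DTT/glycerol buffer at room temperature for 30 min, then crosslinked with 0.1% formaldehyde after washing, ligated by proximity, amplified and sequenced. For binding signal, each hexamer's read frequency for a factor is divided by its frequency for the tag-only sample.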

ELK1 = target: T2, ELK1 (Homo sapiens, UniProt P19419 1-428); conditions: protein: recombinant; tags: N-terminal GST; dsDNA, one strand shown
T2 sequence: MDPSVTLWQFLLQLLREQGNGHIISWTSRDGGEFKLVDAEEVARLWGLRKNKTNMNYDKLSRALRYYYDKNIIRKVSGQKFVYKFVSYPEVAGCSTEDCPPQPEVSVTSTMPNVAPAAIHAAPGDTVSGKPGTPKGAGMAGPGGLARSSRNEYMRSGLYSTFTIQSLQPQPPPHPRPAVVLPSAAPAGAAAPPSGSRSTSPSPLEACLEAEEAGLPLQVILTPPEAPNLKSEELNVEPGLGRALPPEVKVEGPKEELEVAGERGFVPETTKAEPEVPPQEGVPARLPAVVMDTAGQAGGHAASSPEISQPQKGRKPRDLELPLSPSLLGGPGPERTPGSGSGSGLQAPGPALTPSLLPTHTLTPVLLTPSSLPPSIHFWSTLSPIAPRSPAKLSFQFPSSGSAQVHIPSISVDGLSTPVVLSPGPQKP
In short: as §1

GABPA = target: T3, GABPA (Homo sapiens, UniProt Q06546 1-454); conditions: protein: recombinant; tags: N-terminal GST; dsDNA, one strand shown
T3 sequence: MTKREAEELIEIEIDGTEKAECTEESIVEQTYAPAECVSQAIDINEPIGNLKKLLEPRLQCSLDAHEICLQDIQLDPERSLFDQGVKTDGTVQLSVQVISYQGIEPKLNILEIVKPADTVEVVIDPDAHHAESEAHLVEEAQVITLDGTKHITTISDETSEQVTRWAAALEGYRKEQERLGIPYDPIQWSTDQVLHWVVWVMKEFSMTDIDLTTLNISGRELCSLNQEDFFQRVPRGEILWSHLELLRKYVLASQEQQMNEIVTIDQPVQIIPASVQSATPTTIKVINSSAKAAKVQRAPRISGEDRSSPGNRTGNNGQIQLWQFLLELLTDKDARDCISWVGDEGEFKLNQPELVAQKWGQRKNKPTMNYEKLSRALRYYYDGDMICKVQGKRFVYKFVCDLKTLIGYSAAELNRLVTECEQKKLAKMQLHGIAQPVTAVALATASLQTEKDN
In short: as §1

ERG = target: T4, ERG (Homo sapiens, UniProt P11308 1-479); conditions: protein: recombinant; tags: N-terminal GST; dsDNA, one strand shown
T4 sequence: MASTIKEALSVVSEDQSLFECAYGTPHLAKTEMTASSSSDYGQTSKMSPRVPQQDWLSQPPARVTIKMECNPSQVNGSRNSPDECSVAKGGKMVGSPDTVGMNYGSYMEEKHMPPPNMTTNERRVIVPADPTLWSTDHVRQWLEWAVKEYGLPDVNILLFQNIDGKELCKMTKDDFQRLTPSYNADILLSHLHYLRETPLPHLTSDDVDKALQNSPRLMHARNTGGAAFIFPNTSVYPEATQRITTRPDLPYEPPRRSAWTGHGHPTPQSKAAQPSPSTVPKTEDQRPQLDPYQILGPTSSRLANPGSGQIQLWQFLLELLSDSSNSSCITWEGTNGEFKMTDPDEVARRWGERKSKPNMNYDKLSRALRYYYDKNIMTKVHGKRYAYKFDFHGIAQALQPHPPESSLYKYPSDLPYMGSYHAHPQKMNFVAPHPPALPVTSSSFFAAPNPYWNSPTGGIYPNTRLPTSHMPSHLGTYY
In short: as §1

ELF1 = ELF1 (Homo sapiens, UniProt P32519 1-619); conditions: protein: recombinant; tags: N-terminal GST; dsDNA, one strand shown
ELF1, sequence (P32519 whole entry): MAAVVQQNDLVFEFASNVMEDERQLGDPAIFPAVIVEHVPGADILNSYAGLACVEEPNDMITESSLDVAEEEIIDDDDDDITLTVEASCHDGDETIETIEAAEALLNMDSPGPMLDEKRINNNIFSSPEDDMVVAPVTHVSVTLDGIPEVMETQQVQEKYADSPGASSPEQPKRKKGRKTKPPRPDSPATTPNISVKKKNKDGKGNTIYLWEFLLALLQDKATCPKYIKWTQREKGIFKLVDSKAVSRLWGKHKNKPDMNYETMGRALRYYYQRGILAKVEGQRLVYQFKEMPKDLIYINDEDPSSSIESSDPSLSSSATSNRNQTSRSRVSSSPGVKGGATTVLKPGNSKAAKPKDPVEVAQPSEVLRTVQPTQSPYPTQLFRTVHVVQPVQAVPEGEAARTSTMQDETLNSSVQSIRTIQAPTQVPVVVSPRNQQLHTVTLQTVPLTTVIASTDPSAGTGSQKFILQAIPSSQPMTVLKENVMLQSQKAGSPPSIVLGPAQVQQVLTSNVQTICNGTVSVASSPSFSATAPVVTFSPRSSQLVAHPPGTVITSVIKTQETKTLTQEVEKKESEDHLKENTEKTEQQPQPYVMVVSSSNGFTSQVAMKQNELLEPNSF
In short: as §1

EHF = target: T5, EHF (Homo sapiens, UniProt Q9NZC4 1-300); conditions: protein: recombinant; tags: N-terminal GST; dsDNA, one strand shown
T5 sequence: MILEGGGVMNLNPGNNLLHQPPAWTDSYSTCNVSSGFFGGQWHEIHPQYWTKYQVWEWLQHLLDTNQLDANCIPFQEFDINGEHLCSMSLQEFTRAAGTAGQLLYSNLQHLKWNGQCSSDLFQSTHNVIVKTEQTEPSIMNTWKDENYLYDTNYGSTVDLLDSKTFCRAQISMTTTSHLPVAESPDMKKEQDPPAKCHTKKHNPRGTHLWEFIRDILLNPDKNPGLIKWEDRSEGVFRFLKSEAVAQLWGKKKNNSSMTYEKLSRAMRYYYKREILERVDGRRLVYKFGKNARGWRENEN
In short: as §1

SPI1 = SPI1 (Homo sapiens, UniProt P17947 1-270); conditions: protein: recombinant; tags: N-terminal GST; dsDNA, one strand shown
In short: as §1

SPIB = SPIB (Homo sapiens, UniProt Q01892 1-262); conditions: protein: recombinant; tags: N-terminal GST; dsDNA, one strand shown
SPIB, sequence (Q01892 whole entry): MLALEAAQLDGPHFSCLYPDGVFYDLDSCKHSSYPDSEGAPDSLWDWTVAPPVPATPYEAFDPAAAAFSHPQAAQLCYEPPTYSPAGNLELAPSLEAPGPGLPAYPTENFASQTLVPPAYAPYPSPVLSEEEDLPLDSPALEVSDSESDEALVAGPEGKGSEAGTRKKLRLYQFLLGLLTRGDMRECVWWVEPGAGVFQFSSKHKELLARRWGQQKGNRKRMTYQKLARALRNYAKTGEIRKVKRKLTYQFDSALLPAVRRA
In short: as §1

ELK3 = target: T6, ELK3 (Homo sapiens, UniProt P41970 1-407); conditions: protein: recombinant; tags: N-terminal GST; dsDNA, one strand shown
T6 sequence: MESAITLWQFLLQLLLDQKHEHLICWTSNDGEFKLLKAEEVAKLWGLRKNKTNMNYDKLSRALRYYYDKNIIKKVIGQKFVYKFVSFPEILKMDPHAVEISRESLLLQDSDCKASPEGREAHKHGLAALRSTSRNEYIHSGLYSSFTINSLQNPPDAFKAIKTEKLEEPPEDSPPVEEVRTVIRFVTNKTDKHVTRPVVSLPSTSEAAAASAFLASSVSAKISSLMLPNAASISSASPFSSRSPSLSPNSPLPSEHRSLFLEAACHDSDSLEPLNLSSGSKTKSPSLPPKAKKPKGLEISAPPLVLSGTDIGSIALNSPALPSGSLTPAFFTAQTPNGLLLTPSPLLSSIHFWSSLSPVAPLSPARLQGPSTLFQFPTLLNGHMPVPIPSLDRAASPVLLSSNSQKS
In short: as §1

FEV = target: T7, FEV (Homo sapiens, UniProt Q99581 1-238); conditions: protein: recombinant; tags: N-terminal GST; dsDNA, one strand shown
T7 sequence: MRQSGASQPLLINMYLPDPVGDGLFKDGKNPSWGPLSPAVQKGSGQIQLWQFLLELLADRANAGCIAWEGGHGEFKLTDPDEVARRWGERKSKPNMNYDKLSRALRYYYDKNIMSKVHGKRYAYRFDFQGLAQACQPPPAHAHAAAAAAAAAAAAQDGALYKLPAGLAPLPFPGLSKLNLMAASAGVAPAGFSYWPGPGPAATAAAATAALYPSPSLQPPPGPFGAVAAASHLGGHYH
In short: as §1

ETV5 = ETV5 (Homo sapiens, UniProt P41161 1-510); conditions: protein: recombinant; tags: N-terminal GST; dsDNA, one strand shown
ETV5, sequence (P41161 whole entry): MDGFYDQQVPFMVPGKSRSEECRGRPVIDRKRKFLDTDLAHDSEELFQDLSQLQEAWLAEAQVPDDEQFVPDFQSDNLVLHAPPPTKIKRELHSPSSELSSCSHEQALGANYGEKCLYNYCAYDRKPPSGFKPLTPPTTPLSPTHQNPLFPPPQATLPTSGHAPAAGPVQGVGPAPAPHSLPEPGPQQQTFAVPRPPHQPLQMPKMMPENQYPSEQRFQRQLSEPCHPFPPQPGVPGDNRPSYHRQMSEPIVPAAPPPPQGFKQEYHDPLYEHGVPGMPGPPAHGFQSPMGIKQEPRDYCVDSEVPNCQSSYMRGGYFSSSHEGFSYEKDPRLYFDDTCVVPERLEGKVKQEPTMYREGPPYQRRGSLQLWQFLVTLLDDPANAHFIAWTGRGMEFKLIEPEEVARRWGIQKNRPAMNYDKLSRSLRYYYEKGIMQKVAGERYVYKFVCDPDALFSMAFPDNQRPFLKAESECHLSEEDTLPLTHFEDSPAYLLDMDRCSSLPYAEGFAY
In short: as §1

HSF1 = HSF1 (Homo sapiens, UniProt Q00613 1-529); conditions: protein: recombinant; tags: N-terminal GST; chain copies: 3; dsDNA, one strand shown
HSF1, sequence (Q00613 whole entry): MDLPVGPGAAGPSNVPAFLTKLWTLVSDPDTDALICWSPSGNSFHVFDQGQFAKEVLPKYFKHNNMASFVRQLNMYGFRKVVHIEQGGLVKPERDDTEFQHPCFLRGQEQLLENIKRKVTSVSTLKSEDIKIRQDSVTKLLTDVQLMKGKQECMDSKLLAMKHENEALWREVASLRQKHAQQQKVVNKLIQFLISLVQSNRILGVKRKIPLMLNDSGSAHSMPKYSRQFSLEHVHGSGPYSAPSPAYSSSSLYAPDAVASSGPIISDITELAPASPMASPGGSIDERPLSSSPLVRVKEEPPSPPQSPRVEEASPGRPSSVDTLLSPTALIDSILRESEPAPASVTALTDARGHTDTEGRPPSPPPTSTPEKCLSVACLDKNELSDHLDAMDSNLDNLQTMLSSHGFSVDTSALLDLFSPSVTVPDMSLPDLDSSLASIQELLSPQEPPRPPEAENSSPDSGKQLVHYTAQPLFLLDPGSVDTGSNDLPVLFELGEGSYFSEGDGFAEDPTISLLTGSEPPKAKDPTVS
In short: as §1

SPIC = target: T8, SPIC (Homo sapiens, UniProt Q8N5J4 1-248); conditions: protein: recombinant; tags: N-terminal GST; dsDNA, one strand shown
T8 sequence: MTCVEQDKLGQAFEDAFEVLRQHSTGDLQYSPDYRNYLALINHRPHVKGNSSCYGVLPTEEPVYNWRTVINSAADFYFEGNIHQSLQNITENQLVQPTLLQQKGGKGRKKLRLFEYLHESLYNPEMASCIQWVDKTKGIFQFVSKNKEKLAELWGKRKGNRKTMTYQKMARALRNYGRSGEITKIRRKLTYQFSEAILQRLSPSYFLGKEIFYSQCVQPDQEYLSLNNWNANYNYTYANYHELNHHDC
In short: as §1

ELF4 = ELF4 (Homo sapiens, UniProt Q99607 1-663); conditions: protein: recombinant; tags: N-terminal GST; dsDNA, one strand shown
ELF4, sequence (Q99607 whole entry): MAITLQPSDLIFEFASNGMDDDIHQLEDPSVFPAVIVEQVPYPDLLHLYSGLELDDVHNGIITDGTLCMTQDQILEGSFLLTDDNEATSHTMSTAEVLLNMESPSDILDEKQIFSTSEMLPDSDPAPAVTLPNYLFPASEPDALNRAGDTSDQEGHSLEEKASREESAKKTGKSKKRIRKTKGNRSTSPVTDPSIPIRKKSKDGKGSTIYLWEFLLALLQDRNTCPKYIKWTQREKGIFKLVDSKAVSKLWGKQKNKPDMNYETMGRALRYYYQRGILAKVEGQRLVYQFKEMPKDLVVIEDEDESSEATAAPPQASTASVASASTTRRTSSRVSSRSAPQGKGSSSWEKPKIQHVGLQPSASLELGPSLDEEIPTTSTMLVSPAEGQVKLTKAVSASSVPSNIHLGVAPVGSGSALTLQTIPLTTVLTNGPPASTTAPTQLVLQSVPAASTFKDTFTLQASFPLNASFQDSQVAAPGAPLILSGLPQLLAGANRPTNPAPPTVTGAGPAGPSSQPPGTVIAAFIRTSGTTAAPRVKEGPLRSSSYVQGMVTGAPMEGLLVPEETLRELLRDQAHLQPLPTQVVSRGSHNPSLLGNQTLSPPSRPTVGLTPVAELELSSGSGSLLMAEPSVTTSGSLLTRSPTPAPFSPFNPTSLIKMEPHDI
In short: as §1

ELK4 = target: T9, ELK4 (Homo sapiens, UniProt P28324-2 1-405); conditions: protein: recombinant; tags: N-terminal GST; dsDNA, one strand shown
T9 sequence: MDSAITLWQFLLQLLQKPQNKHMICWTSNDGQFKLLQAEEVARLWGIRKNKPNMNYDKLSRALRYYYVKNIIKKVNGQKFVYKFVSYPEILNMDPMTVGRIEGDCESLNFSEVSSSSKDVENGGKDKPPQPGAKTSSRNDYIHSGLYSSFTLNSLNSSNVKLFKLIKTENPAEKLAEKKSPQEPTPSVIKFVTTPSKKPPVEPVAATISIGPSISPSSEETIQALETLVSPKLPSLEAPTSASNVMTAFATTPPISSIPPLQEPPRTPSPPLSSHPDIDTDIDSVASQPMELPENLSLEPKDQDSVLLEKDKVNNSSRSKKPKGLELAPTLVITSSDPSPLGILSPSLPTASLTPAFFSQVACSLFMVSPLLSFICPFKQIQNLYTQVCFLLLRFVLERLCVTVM
In short: as §1

ETV2 = target: T10, ETV2 (Homo sapiens, UniProt O00321 1-342); conditions: protein: recombinant; tags: N-terminal GST; dsDNA, one strand shown
T10 sequence: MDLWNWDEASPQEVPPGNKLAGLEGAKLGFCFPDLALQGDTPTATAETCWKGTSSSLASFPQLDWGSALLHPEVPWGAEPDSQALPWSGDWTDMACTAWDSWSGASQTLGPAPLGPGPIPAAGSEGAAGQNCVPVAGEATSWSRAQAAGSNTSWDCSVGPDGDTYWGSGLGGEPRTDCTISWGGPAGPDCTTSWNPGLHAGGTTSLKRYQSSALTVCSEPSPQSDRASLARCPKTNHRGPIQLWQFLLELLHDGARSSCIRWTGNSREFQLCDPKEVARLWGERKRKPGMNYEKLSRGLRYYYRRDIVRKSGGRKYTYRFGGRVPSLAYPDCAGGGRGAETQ
In short: as §1

ELF3 = target: T11, ELF3 (Homo sapiens, UniProt P78545 1-371); conditions: protein: recombinant; tags: N-terminal GST; dsDNA, one strand shown
T11 sequence: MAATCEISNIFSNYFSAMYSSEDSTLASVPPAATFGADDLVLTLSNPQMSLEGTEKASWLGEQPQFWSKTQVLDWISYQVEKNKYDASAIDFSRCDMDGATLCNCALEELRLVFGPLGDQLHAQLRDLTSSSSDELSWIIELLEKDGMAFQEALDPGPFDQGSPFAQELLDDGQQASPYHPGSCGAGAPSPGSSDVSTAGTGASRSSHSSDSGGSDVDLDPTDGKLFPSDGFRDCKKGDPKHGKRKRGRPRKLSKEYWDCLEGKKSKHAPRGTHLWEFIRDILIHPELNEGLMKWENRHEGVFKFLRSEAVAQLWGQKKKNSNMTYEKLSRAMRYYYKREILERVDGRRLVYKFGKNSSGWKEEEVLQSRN
In short: as §1

CRX = CRX (Homo sapiens, UniProt O43186 1-299); conditions: protein: recombinant; tags: N-terminal GST; dsDNA, one strand shown
CRX, sequence (O43186 whole entry): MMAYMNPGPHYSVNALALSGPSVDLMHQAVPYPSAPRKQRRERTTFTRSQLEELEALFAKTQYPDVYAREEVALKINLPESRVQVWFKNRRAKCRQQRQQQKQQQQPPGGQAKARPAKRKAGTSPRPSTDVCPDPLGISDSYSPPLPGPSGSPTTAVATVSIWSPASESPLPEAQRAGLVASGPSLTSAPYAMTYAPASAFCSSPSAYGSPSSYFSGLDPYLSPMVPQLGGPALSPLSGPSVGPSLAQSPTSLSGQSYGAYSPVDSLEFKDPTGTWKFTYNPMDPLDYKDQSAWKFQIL
In short: as §1

ETV1 = ETV1 (Homo sapiens, UniProt P50549 1-477); conditions: protein: recombinant; tags: N-terminal GST; dsDNA, one strand shown
ETV1, sequence (P50549 whole entry): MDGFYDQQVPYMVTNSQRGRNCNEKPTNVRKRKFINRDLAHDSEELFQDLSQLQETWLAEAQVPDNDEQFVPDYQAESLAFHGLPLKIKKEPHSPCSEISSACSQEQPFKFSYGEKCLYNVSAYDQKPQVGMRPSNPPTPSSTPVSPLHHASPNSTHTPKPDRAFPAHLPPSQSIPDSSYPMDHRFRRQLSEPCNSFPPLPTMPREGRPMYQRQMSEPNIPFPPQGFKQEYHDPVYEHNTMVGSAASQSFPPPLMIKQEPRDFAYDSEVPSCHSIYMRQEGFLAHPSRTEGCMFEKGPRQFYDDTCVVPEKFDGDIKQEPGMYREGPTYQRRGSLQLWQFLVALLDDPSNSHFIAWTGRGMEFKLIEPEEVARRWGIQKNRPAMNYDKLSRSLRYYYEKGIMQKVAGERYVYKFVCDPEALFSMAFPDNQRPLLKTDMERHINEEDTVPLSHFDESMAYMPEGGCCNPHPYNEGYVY
In short: as §1

Sequence: CCCTCC
- binding signal (FLI1): 1.37 fold enrichment (6-mer frequency, TF over GST control)
- binding signal (ELK1): 1.54 fold enrichment (6-mer frequency, TF over GST control)
- binding signal (GABPA): 1.5 fold enrichment (6-mer frequency, TF over GST control)
- binding signal (ERG): 1.41 fold enrichment (6-mer frequency, TF over GST control)
- binding signal (ELF1): 1.49 fold enrichment (6-mer frequency, TF over GST control)
- binding signal (EHF): 1.37 fold enrichment (6-mer frequency, TF over GST control)
- binding signal (SPI1): 1.35 fold enrichment (6-mer frequency, TF over GST control)
- binding signal (SPIB): 1.39 fold enrichment (6-mer frequency, TF over GST control)
- binding signal (ELK3): 1.37 fold enrichment (6-mer frequency, TF over GST control)
- binding signal (FEV): 1.51 fold enrichment (6-mer frequency, TF over GST control)
- binding signal (ETV5): 1.48 fold enrichment (6-mer frequency, TF over GST control)
- binding signal (HSF1): 1.22 fold enrichment (6-mer frequency, TF over GST control)
- binding signal (SPIC): 1.73 fold enrichment (6-mer frequency, TF over GST control)
- binding signal (ELF4): 1.58 fold enrichment (6-mer frequency, TF over GST control)
- binding signal (ELK4): 1.38 fold enrichment (6-mer frequency, TF over GST control)
- binding signal (ETV2): 1.32 fold enrichment (6-mer frequency, TF over GST control)
- binding signal (ELF3): 1.27 fold enrichment (6-mer frequency, TF over GST control)
- binding signal (CRX): 1.19 fold enrichment (6-mer frequency, TF over GST control)
- binding signal (ETV1): 1.45 fold enrichment (6-mer frequency, TF over GST control)

Reference: PMC7862700, “An all-to-all approach to the identification of sequence-specific readers for epigenetic DNA modifications on cytosine”
